# PubChem BioAssay (NCI)
# Compounds without any hit were thinned out: in the full panel of roughly 83,000, 20% have a hit.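 Interpretation: 100, growth as untreated; towards 0, rising growth inhibition; 0, no net growth; 0 to -100, cell death. Compounds scoring below 10 were considered active.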 The source made the active and inactive calls.
# Test system: HL-60(TB) leukemia
# Assay: NCI-60 one-dose screen, 48 h (100 = growth as untreated, 0 = no growth, -100 = all killed)
# Conditions: 10 µM unless noted
row,Structure (SMILES),growth
1,COc1ccc2[nH]cc(/C=N/Nc3ccnc4cc(Cl)ccc34)c2c1,-56.1% (active)
2,C#CCOc1ccccc1/C=N/Nc1nc(-c2ccc(Cl)cc2)cs1,90.8% (inactive)
3,COc1cc(OC)c(S(N)(=O)=O)cc1C(=O)/C=C/c1ccc(C)cc1,6.73% (active)
4,COc1cc(/C=C2\SC(=O)NC2=O)ccc1OCC(=O)Nc1ccc(C(=O)/C=C/c2cc3ccccc3nc2Cl)cc1,93.7% (inactive)
5,C=C(C)[C@@H]1CC[C@]2(COC)CC[C@]3(C)[C@H](CC[C@@H]4[C@@]5(C)CCCNC(C)(C)[C@@H]5CC[C@]43C)[C@@H]12,-69.2% (active)
6,CCCC(=O)NC(c1cccnc1)c1cc(C(C)=O)c2cccnc2c1O (configuration not stated),24.9% (inactive)
7,CN1CCN(c2ccc3c(C(N)=O)c(NC(=O)c4ccc(C(C)(C)C)cc4)sc3c2)CC1,28.5% (inactive)
8,CCOC(=O)c1c(NCC(=O)Nc2cccc([N+](=O)[O-])c2)sc2c1CCCC2,1.42% (active)
9,CC1(C)CC[C@]23CC[C@]4(C)[C@H](CC[C@@H]5[C@@]6(C)CC[C@H](N)C(C)(C)[C@@H]6CC[C@]54C)[C@H]2[C@H]1OC3,-38.4% (active)
10,COc1cc2oc(-c3cccc(C(=O)N[C@@H](CC(C)C)C(=O)OC(C)(C)C)c3)cc(=O)c2c(OC)c1OC,76.8% (inactive)
11,C#CCOc1cccc(/C(N)=N/C(N)=N/c2nc3ccccc3s2)c1,88.8% (inactive)
12,C#CC(=O)N(c1ccc(OC)cc1OC)C(C(=O)NCC(=O)OCC)c1cccs1 (configuration not stated),-51.2% (active)
13,N#Cc1c(-c2cccs2)cc(-c2cnccn2)nc1SCC(=O)NNC(=S)Nc1ccc(F)cc1,122% (inactive)
14,CC(C)(C)n1nnnc1C(Nc1cccc2c1OCO2)c1cc2cccc3ccc4cccc1c4c32 (configuration not stated),85.2% (inactive)
15,CC(=O)Nc1cc(N2CCOCC2)c2nc(NC(=O)c3[nH]c(C)c(Cl)c3Cl)sc2c1,82.9% (inactive)
16,O=C1c2c(c3c4cccnc4[nH]c3c3ccc4ccccc4c23)C(=O)N1CCN1CCOCC1,42.2% (inactive)
17,O=C(Nc1cccc(Cl)c1)Nc1nc2ccc([N+](=O)[O-])cc2s1,-40% (active)
18,NC/C(=C/F)COc1ccc2nc(NCc3cccnc3)oc2c1,125% (inactive)
19,COc1ccc(-c2nnc(/N=C3/C(=O)Nc4ccc(Br)cc43)o2)cc1,60.4% (inactive)
20,CC1=NC2=NC(=O)/C(=C3/N=C(C)C=C(c4ccccc4)N3N)NN2C(c2ccccc2)=C1,113% (inactive)
21,CCCCCCCCCCCC(=O)NC(C)(C)C(=O)N1CCCC1C(=O)NC(C)(C)C(=O)NC(C)(C)C(=O)N1CCCC1C(=O)NC(C)(C)C(=O)NC(C)(C)C(=O)N1CCCC1C(=O)NC(C)C(=O)NCCC(=O)NC(C)C(=O)NC(C)(C)C(=O)NC(C)(C)C(=O)NC(C)(C)C(=O)NCCC(=O)NC(C)(C)C(=O)NC(C)(C)C(=O)NC(C)(C)C(=O)NC(C)C(=O)NCCC(=O)O (configuration not stated),-66.3% (active)
22,CN1CCN(Cc2ccc(NC(=O)c3cncc(C#Cc4[nH]nc5ncncc45)c3)cc2C(F)(F)F)CC1,21.5% (inactive)
23,COc1ccc(OC)c(-c2nc(SCC(=O)c3ccc(Br)cc3)nc(Nc3ccc(S(N)(=O)=O)cc3)c2C#N)c1,25.9% (inactive)
24,O=C(CN1CCN(c2cc(=O)[nH]c3ccc(F)cc23)CC1)Nc1ccc(Cl)cc1,87.6% (inactive)
25,Cc1ccc(-c2cc(-c3cccc4ccccc34)n3c(n2)nc2ccccc23)cc1,7.27% (active)
26,Cc1cc(=O)[nH]c(O)c1C#N,100% (inactive)
27,CN1CCN(c2ccc(C(=O)/C=C/c3cc(F)cc(C(F)(F)F)c3)cc2)CC1,3.06% (active)
